Results filed as inconclusive are left out. Unmarked numbers belong to inactive results. Calls of active or inactive are those of the source. Calls follow the shape of the dose curve; as a rule, active = well fitted inhibition curve with a large enough effect in the repeat runs; inconclusive = weak or mixed curves; inactive = no such curve, though single readings can be large or run the other way.
% is scaled to controls: 0 for no effect and ±100 for the full control effect; potency is read from the fitted curve at half-maximal effect.

The target in this assay is Cytochrome P450 2C9 (Homo sapiens) (UniProt P11712). The experiment in a line: Cytochrome P450 Family 2 Subfamily C Member 9 (CYP2C9) small molecule antagonists: luciferase reporter qHTS assay (AID 1671198). Also: nearly all actives have a fitted effect of over 50% in size. The note with it: P450-Glo CYP2C9 enzyme assay, luciferin luminescence; series mostly up to 115 µM; activity change, negative = inhibition: at the top concentration. The text has this: U.S. Tox21 Program National Center for Advancing Translational Sciences [NCATS] U.S. Environmental Protection Agency [EPA] National Institutes of Environmental Health Sciences [NIEHS] National Toxicology Program [NTP] U.S. Food and Drug Administration [FDA] Tox21 Assay Overview: Cytochrome P450 (CYP) enzymes are membrane-bound hemeproteins that play a key role in metabolism of drugs and xenobiotics. Evaluation of the effect of chemicals on CYP isozymes is useful to minimize the adverse drug reactions and toxicities in drug development process. Tox21 chemicals were tested for their effect on CYP enzyme activities by using P450-Glo (TM) screening systems (Promega Corporation, Madison, WI). These systems provide a luminescent method containing proluciferin substrates and are converted to luciferin products by CYP isozymes. The luciferin products formed are detected with a luciferin detection reagent, and the amount of light produced is proportional to CYP activity. P450-Glo (TM) CYP2C9 screening system (Catalog. No. V9790) was used to detect the compounds that interfere in CYP2C9 activity.
Chain of Cytochrome P450 2C9 (Homo sapiens) (P11712 whole entry, looked up): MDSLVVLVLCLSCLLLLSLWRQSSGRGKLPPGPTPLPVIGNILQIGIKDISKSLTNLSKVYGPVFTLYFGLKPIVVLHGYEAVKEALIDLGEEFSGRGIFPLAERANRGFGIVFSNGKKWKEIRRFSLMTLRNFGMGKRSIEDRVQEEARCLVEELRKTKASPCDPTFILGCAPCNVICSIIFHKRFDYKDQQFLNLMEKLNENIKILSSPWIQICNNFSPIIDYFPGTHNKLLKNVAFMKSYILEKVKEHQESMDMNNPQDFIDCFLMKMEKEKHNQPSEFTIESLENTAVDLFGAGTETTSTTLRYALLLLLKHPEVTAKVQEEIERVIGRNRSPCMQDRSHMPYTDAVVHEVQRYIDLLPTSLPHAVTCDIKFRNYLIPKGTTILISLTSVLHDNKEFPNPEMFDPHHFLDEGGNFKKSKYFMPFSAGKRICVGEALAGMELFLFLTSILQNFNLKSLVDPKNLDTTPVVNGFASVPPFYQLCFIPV
Tox21 Assay Protocol Summary: Two ul of enzyme-substrate mix was dispensed into medium binding white/solid 1536-well plates (Greiner Bio-One North America Inc., Monroe, NC) using a BioRaptr Flying Reagent Dispenser (FRD, Beckman Coulter, Brea, CA). […] The assay plates were incubated at room temperature for 10 min. Then 2 ul of NADPH regeneration solution was added to each well of the assay plates using an FRD and incubated at 37C for 1 h. The reaction was stopped by adding 4 ul of detection reagent using an FRD and after 20 min incubation at room temperature the luminescence signal was measured using a ViewLux plate reader (Perkin Elmer, Shelton, CT). Data were expressed as relative luminescence units.
Take `CN(C)Cc1cc(C(C)(C)C)c(O)c(C(C)(C)C)c1`: the Potency was 11.2 µM (active).

As to `Cc1cc(C(C)(C)C)cc(C)c1CC1=NCCN1`, the “activity change, negative = inhibition” value was 8.15% [at 53 µM].

Turning to `S=c1nccc[nH]1`, the Potency was 20 µM (active).

As for `O=C(/C=C/c1ccccc1)OC/C=C/c1ccccc1`, the Potency is 31.7 µM (active).

With `CCn1c2ccccc2c2cc([N+](=O)[O-])ccc21`, the “activity change, negative = inhibition” value is -1.53%.

Consider `Cc1c(N)cccc1C(F)(F)F`, for which the “activity change, negative = inhibition” value is -1.62% [at 53 µM].

As to `CCO[C@@H]1O[C@H](C(COCc2ccccc2)OCc2ccccc2)[C@H](OCc2ccccc2)[C@H]1O` (stereo not given in full), the Potency was 8.71 µM (active).

Take `CCN(CC)c1ccc2c(-c3ccc(S(=O)(=O)O)cc3S(=O)(=O)[O-])c3ccc(=[N+](CC)CC)cc-3oc2c1`: the Potency is 16.4 µM (active).

In the case of `CCc1oc2ccccc2c1C(=O)c1cc(I)c(O)c(I)c1`, the Potency is 1.38 µM (active).

As to `CC[C@H](C)COC(=O)/C=C/c1ccc(N=Cc2ccc(OC)cc2)cc1`, the Potency was 5.63 µM (active).

As for `Nc1nc(N)nc(-c2cc(Cl)ccc2Cl)n1`, the “activity change, negative = inhibition” value was 1.9% [at 53 µM].

As for `CC(=O)OCC=C(C)C`, the “activity change, negative = inhibition” value is -7.43% [at 53 µM].

For `CC(C)(C)c1csc(-c2cc3cc(OCc4ccccc4CC(=O)O)ccc3o2)n1`, the Potency is 56.4 µM (active).

Turning to `C[C@H]1NCc2cc(-c3ccc4c(=O)c(C(=O)O)cn(C5CC5)c4c3OC(F)F)ccc21`, the activity change, negative = inhibition is 0.717% [at 23.6 µM].

Turning to `COc1ccc(NC(=O)CC(C)=O)cc1`, the “activity change, negative = inhibition” value was -14.5%.

For `Nc1ccc(NCCO)c([N+](=O)[O-])c1`, the Potency was 35.6 µM (active).

Turning to `O=C(O)c1cccc(C(F)(F)F)c1`, the Potency is 79.6 µM (active).

On to `CCCCOC(=O)CO`, for which the “activity change, negative = inhibition” value is -8.14%.

Regarding `CC1=CCC(=C(C)C)CC1`, the Potency was 39.9 µM (active).

Turning to `Nc1ccc(Oc2ccc(Cl)cc2)cc1`, the Potency is 12.4 µM (active).

For the compound `C=CC(=O)OCCOC(=O)C=C`, the “activity change, negative = inhibition” value was -3.96%.

Take `CCCCCC(C)OC(=O)COc1ccc(Cl)c2cccnc12` (stereo not given): the Potency is 11.2 µM (active).

Consider `NC(=O)c1cccc([N+](=O)[O-])c1`, for which the “activity change, negative = inhibition” value is 0.913%.

For the compound `CC(=O)CC(=O)Nc1ccc(S(=O)(=O)O)cc1`, the “activity change, negative = inhibition” value was -11.7%.

`O=c1c(O)c(-c2ccc(O)cc2O)oc2cc(O)cc(O)c12`: the Potency was 21.1 µM (active).

As for `Nc1ccc(C(=O)O)c(O)c1`, the “activity change, negative = inhibition” value was -1.68% [at 53 µM].

For the compound `C[Si](Cl)(c1ccccc1)c1ccccc1`, the Potency is 4.37 µM (active).

On to `O[C@@H]([C@H](O)[C@H](O)CBr)[C@H](O)CBr`, for which the “activity change, negative = inhibition” value is 2.56%.

As to `CCCCC(CC)COC(=O)CCCCC(=O)OCc1ccccc1` (stereo not given), the Potency was 15.9 µM (active).

As for `OC12N=C(c3ccccc3)SC1Cc1cc(Cl)ccc12` (stereo not given), the Potency was 0.894 µM (active).

Regarding `CC1(C)CCC[C@]2(C)[C@H]3CC(=O)O[C@]3(C)CC[C@@H]12`, the Potency was 39.9 µM (active).

With `CC(N=C(NC#N)Nc1ccncc1)C(C)(C)C` (stereo not given), the Potency was 13.8 µM (active).

With `Cc1c(C)c([N+](=O)[O-])c(C(C)(C)C)c([N+](=O)[O-])c1C`, the Potency was 35.6 µM (active).

Regarding `Cc1ccc(O)c(N)c1`, the Potency is 15.9 µM (active).

As to `CCCCCCC1CCCC(=O)O1` (stereo not given), the Potency was 25.2 µM (active).

Take `CCC(C)n1ncn(-c2ccc(N3CCN(c4ccc(OC[C@H]5CO[C@](Cn6cncn6)(c6ccc(Cl)cc6Cl)O5)cc4)CC3)cc2)c1=O` (stereo not given in full): the Potency was 13.8 µM (active).

On to `Cc1ccc(C(=O)O)cc1`, for which the “activity change, negative = inhibition” value was -1.47%.

Take `CCCCOC(=O)CC`: the “activity change, negative = inhibition” value was -19.3%.

Regarding `O=S(=O)(O)c1ccc(Nc2nc(Nc3ccc(/C=C/c4ccc(Nc5nc(Nc6ccc(S(=O)(=O)O)cc6)nc(N(CCO)CCO)n5)cc4S(=O)(=O)O)c(S(=O)(=O)O)c3)nc(N(CCO)CCO)n2)cc1`, the “activity change, negative = inhibition” value is -0.127% [at 53 µM].

Take `CCCc1ccc(OCC(=O)N2CCN(C(=O)COc3ccc(CCC)cc3OC)CC2)c(OC)c1`: the Potency was 3.47 µM (active).

The values above are taken from PubChem BioAssay (Tox21).
